From the supplement of paper PMC6555819

Assays:
Assay in all cases: PBM binding z-score (relative to random genomic background probes); higher = stronger binding; sequences stand for … in GC…GCGATTGACAGCGTAGAATGAAGG
[1] = tested on: PPARg:RXRa DBDmut IVT, anti-RXR (DBD mutation: RXRa K156A/R161A, NR concentration 270 nM, RXRa partner concentration 90 nM)
How it was run: (§1)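 Ligand-free nuclear receptor dimers were applied to custom Agilent 4×180K protein-binding microarrays whose double-stranded probes carried direct-repeat seeds, single-nucleotide variants, half-site ablations and random human genomic background sequences in 34-nt variable regions. Incubation lasted 1 h. Binding z-scores were computed against the random background probes from regression-normalized fluorescence.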

[2] = tested on: PPARg:RXRa IVT, anti-PPARg (NR concentration 270 nM, RXRa partner concentration 90 nM)
How it was run: as §1

[3] = tested on: PPARg DBDmut:RXRa IVT, anti-PPARg (DBD mutation: PPARg1 K132A/R137A, NR concentration 270 nM, RXRa partner concentration 90 nM)
How it was run: as §1

[4] = tested on: PPARg DBDmut IVT, anti-PPARg (DBD mutation: PPARg1 K132A/R137A, NR concentration 270 nM)
How it was run: as §1

[5] = tested on: PPARg homodimer (NR concentration 180 nM)
How it was run: as §1

[6] = tested on: PXR:RXRa (NR concentration 270 nM, RXRa partner concentration 90 nM)
How it was run: as §1

[7] = tested on: PXR homodimer (NR concentration 270 nM)
How it was run: as §1

[8] = tested on: RARa:RXR (NR concentration 270 nM, RXRa partner concentration 90 nM)
How it was run: as §1

[9] = tested on: RARa homodimer (NR concentration 270 nM)
How it was run: as §1

[10] = tested on: RARb:RXRa (NR concentration 270 nM, RXRa partner concentration 90 nM)
How it was run: as §1

[11] = tested on: RARb homodimer (NR concentration 270 nM)
How it was run: as §1

[12] = tested on: RARg:RXRa (NR concentration 270 nM, RXRa partner concentration 90 nM)
How it was run: as §1

[13] = tested on: RARg homodimer (NR concentration 270 nM)
How it was run: as §1

[14] = tested on: RXRa DBDmut IVT, anti-RXR (DBD mutation: RXRa K156A/R161A, NR concentration 90 nM)
How it was run: as §1

[15] = tested on: RXRa homodimer (NR concentration 180 nM)
How it was run: as §1

[16] = tested on: THRa:RXRa (NR concentration 90 nM, RXRa partner concentration 90 nM)
How it was run: as §1

[17] = tested on: THRa homodimer (NR concentration 90 nM)
How it was run: as §1

[18] = tested on: VDR:RXRa (NR concentration 270 nM, RXRa partner concentration 90 nM)
How it was run: as §1

[19] = tested on: VDR homodimer (NR concentration 270 nM)
How it was run: as §1

Sequence | PBM binding z-score [1] | PBM binding z-score [2] | PBM binding z-score [3] | PBM binding z-score [4] | PBM binding z-score [5] | PBM binding z-score [6] | PBM binding z-score [7] | PBM binding z-score [8] | PBM binding z-score [9] | PBM binding z-score [10] | PBM binding z-score [11] | PBM binding z-score [12] | PBM binding z-score [13] | PBM binding z-score [14] | PBM binding z-score [15] | PBM binding z-score [16] | PBM binding z-score [17] | PBM binding z-score [18] | PBM binding z-score [19]
CCAGACAGGTGAAAGGAAACTCAGTCTGGTACGC | 1.07 | 0.474 | -0.232 | -0.58 | 0.283 | -0.274 | -0.261 | 0.0734 | -0.148 | 0.522 | -0.0541 | 0.0543 | 0.198 | -0.167 | 0.41 | -0.104 | -0.669 | -0.116 | -0.334
ATATTTAGGTTAGCTGGGGTCATTCAGACTAGGC | 5.87 | 4.88 | 2.64 | 2.22 | 3.24 | 6.14 | 5.08 | 5.14 | 3.11 | 3.21 | 3.93 | 4.05 | 3.26 | 2.19 | 5.09 | 5.1 | 4.01 | 6.03 | 6.12
TCTTGTAGATCAACAGGCGGTTAAGAAAGATCGA | 1.91 | 0.45 | 0.508 | 0.822 | -0.291 | 0.038 | -0.259 | 0.363 | -0.0268 | -0.0147 | -0.586 | 0.0814 | -0.187 | 0.904 | 0.0872 | -0.136 | -0.273 | 0.345 | -0.602
CCTACTGGGCCATTCAGAGGTCATAGATCATATG | 4.09 | 4.44 | 0.601 | -0.0592 | 2.01 | 4.2 | 1.2 | 4.42 | 0.421 | 2.97 | 3.97 | 4.15 | 2.99 | 0.411 | 3.98 | 3.27 | 1.4 | 3.64 | 2.6
TCTAGTTGGTCAAAGGTCACACATTCGAAATGCG | 3.49 | 6.33 | 1.17 | 1.94 | 4.05 | 5.8 | 1.55 | 6.86 | 2.63 | 5.06 | 5.15 | 6.77 | 5.76 | 1.62 | 7.57 | 4 | 2.07 | 5.09 | 2.42
AGAATGAGGTTATCAAGATCAGGGAATTGCGGTC | 3.5 | 2.6 | 0.708 | -0.123 | 0.956 | 1.27 | 0.0679 | 1.67 | 0.465 | 1.71 | 1.07 | 1.5 | 1.12 | 1.46 | 2.19 | 2.49 | 0.835 | 2.56 | 0.805
CCTCGGAGGACAGATGGTCAGAGCTGTCCGCTTT | -0.386 | -0.558 | -1 | -1.4 | 0.238 | -0.384 | -0.503 | -0.309 | -0.685 | 0.479 | 0.0769 | 0.0731 | 0.421 | -0.0448 | -0.625 | -0.175 | -0.332 | -0.581 | -0.436
TCTCGGAGGCCACGAAAGGTCAGAGCTCGACATC | 1.78 | 1.96 | 0.112 | -0.0793 | 2.29 | 4.58 | -0.146 | 4.54 | 0.24 | 4.24 | 4.92 | 4.88 | 5.06 | 0.746 | 4.3 | 4.02 | 0.552 | 3.62 | 0.735
CCTACTGGGCCCAAAAGGTCATTGATGCCGATAA | 0.117 | 1.66 | -0.622 | -1.17 | 2.86 | 4.97 | 1.92 | 5.31 | 1.46 | 3.93 | 4.35 | 4.87 | 4.11 | -0.121 | 5.65 | 3.15 | 0.687 | 4.63 | 1.84
CAAACTAGGTCACCGGAAGGTCAAATTCCGCATG | 8.5 | 8.8 | 3.05 | 2.87 | 7.39 | 6.11 | 2.46 | 7.62 | 3.35 | 5.12 | 5.55 | 8.17 | 7.31 | 2.13 | 6.55 | 4.58 | 3.11 | 5.9 | 2.93
GCATATAAGTAATACAAGGTGAAAGTCCGATTGT | 0.462 | 0.546 | 0.743 | 0.728 | 0.405 | 0.436 | 0.309 | 1.13 | 0.698 | 0.452 | 0.816 | 0.308 | 0.389 | 0.717 | 0.568 | 2.96 | 0.985 | 0.0691 | -0.188
AGAACGAGGGCATGCTGAGTTGATAGCAGAGTAG | 2.87 | 1.99 | 0.0501 | -0.0747 | -0.0685 | 1.14 | 0.117 | 0.374 | -0.883 | 1.89 | 0.498 | 1.33 | 1.34 | 2.24 | 0.92 | 1.2 | -0.497 | 1.5 | 1.74
CGAACTCGGTCAGAACAGGACAGTGAAGGATGAT | 1.72 | 1.11 | -0.0702 | 0.48 | 0.274 | -0.108 | -0.225 | 0.713 | -0.378 | 1.55 | 1.03 | 1.4 | 1.81 | 0.172 | 0.348 | 1.78 | -0.368 | -0.191 | 0.368
CCTACTGGGCCAAAGGGCATTGATTCCAATGCTC | 4.36 | 5.09 | 0.51 | -0.625 | 1.09 | 0.249 | -0.593 | 0.757 | -0.681 | 1.59 | 1.16 | 1.06 | 0.727 | -0.785 | 0.895 | 0.159 | -0.934 | 0.0732 | -0.17
GCGACTGGCGCAAAGCAGGTTACCATAAGGTTGG | -0.223 | -0.321 | -1.05 | -1.11 | -0.736 | -0.34 | -0.486 | -0.0579 | -0.958 | -0.386 | -0.0806 | -0.27 | -0.774 | -0.791 | -0.0574 | 0.636 | -0.543 | -0.716 | -0.861
